PubChem BioAssay AID588342 (National Center for Advancing Translational Sciences (NCATS), 2011)
Screen size: about 360,000 compounds; about 25,000 (6.9%) were called active. Entries that show only a call come without a potency. Roughly 9% stayed inconclusive and do not appear here. Calls follow the shape of the dose curve; as a rule, active = well fitted inhibition curve with a large enough effect; inconclusive = small, poorly fitted or top-dose-only effect; inactive = flat fitted curve, though single readings scatter. For the sample, actives were picked, then their nearest neighbours and some compounds at random.

The compounds below were run against Luciferin 4-monooxygenase (Photinus pyralis) (UniProt P08659) (assay: qHTS profiling assay for firefly luciferase inhibitor/activator using purifed enzyme and Km concentrations of substrates (counterscreen for miR-21 project)). Settings: purified FLuc, luminescence inhibition; series mostly up to 57.5 µM.
Sequence of Luciferin 4-monooxygenase (Photinus pyralis) (P08659 whole entry, looked up): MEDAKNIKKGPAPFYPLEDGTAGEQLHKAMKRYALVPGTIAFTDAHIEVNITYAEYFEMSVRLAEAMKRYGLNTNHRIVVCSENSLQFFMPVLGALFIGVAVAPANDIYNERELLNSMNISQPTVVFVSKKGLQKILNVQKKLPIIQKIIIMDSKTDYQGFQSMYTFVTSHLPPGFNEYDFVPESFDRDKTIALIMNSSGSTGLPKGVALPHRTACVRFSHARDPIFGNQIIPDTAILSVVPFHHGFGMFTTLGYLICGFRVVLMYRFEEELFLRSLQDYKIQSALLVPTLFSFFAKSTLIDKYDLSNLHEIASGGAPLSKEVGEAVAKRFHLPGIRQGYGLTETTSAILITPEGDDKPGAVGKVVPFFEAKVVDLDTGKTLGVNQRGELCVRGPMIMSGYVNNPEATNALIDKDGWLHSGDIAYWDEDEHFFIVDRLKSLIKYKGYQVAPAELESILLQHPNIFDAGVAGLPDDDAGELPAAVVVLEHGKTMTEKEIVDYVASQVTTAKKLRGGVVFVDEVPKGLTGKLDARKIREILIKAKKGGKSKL
Outline: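 Biochemical qHTS of compounds, final roughly 60 µM downward over six points, against 10 nM purified firefly luciferase using Km concentrations of substrates (10 uM D-luciferin, 10 uM ATP) in Tris acetate pH 7.5 buffer; luminescence output.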
Also: nearly all actives have a fitted effect of over 55% in size.
Potency is read from the fitted curve at half-maximal effect.

| SMILES | Potency | activity change, negative = inhibition |
| --- | --- | --- |
| CN(c1ccccc1)S(=O)(=O)c1cccc(NC(=O)Cc2ccc(Cl)cc2)c1 | inactive | – |
| Cc1ccc(/C=C/C(=O)OCC(=O)NCc2ccc(Cl)cc2)o1 | inactive | – |
| Cc1ccc(-c2nn3c(=O)cc(CN4CCN(S(=O)(=O)c5ccc(Cl)cc5)CC4)nc3s2)cc1 | inactive | – |
| CCc1ccccc1N(C)C(=O)C1CCCN(c2ncnc3onc(-c4ccc(F)cc4)c23)C1 (stereo not given) | inactive | – |
| COc1ccc(C2CC(c3cccs3)=NN2c2nc(C)c(C(C)=O)s2)cc1OC (stereo not given) | inactive | – |
| Cc1cc(OC(C)C(=O)Nc2sc3c(c2C(N)=O)CCCC3)ccc1Cl (stereo not given) | inactive | – |
| O=C(CN1C(=O)NC2(CCOc3ccccc32)C1=O)NCc1ccc(F)cc1 (stereo not given) | inactive | – |
| Cc1cc(C)nc(N2CCC(C(=O)Nc3ccc4c(c3)OCCO4)CC2)n1 | inactive | – |
| Nc1ccccc1SC(C[N+](=O)[O-])c1ccccc1 (stereo not given) | 10.7 µM (active) | – |
| Cc1cccc(C(=O)Nc2ccc(CC(=O)O)cc2)c1 | 9.53 µM (active) | – |
| COC(=O)c1ccccc1NS(=O)(=O)c1ccc2[nH]c(=O)[nH]c2c1 | inactive | – |
| Cc1ccc(Cl)cc1NC(=O)CCC(=O)N1CC(C)Sc2ccccc21 (stereo not given) | inactive | – |
| COc1ccc(Cc2nc3ccc(C(=O)NCc4ccccc4C)cc3o2)cc1 | inactive | – |
| Cc1c(NC(=O)c2cc(-c3ccc(Br)cc3)on2)c(=O)n(-c2ccccc2)n1C | inactive | – |
| COc1ccc(OC)c(CCNC(=O)CCCn2c(=O)c3cccn3c3cccnc32)c1 | inactive | – |
| COc1cccc(C(=O)NNS(=O)(=O)c2ccc(F)cc2)c1 | inactive | – |
| CCC1(CC)NC(=O)N(Cc2nc3ccccc3s2)C1=O | inactive | – |
| CCc1ccc(CNC(=O)c2cc3c(=O)n(CC)c4ccccc4c3s2)cc1 | inactive | – |
| Brc1ccc2nc(N3CCCC3)sc2c1 | 7.57 µM (active) | – |
| CCc1ccc(N(CC)C(=O)CCn2cnc3onc(-c4ccc(F)cc4)c3c2=O)cc1 | inactive | – |
| O=C(/C=C/c1ccc(Cl)cc1Cl)NCc1ccco1 | 7.57 µM (active) | – |
| CCOC(=O)c1ccc(CS(=O)c2ccc(Cl)cc2)o1 (stereo not given) | inactive | – |

| SMILES | Potency | activity change, negative = inhibition |
| --- | --- | --- |
| O=C(NCc1cccs1)c1ccc2c(c1)ncn2C1CCCC1 | 19 µM (active) | – |
| CCc1ccc(NS(=O)(=O)c2ccc3[nH]cc(C(=O)NCCc4cccc(C)c4)c(=O)c3c2)cc1 | inactive | – |
| O=C(CSc1oc(-c2ccco2)nc1S(=O)(=O)c1ccccc1)c1ccc(Cl)cc1 | inactive | – |
| CC(C)(C)NS(=O)(=O)c1ccc(NC(=O)C2CCCO2)cc1 (stereo not given) | inactive | – |
| Cc1nc2scc(-c3cccs3)c2c(=O)n1N | inactive | – |
| CCNC(=O)CCc1nc(-c2ccc(C)cc2)no1 | inactive | – |
| CCOCCCNC(=O)c1ccc(CS(=O)(=O)c2cccc(C(F)(F)F)c2)o1 | inactive | – |
| CN(CC(=O)NC(=O)Nc1ccccc1F)Cc1ccccc1 | inactive | – |
| Cc1ccc(NC(=O)NC(=O)c2ccccc2)cc1F | inactive | – |
| COc1ccc(C2=NN(c3nc4ccccc4s3)C(=O)C2)cc1 | 9.53 µM (active) | – |
| CCCc1nc2ccccc2c(=O)n1NC(=O)c1c(O)c2ccccc2[nH]c1=O | inactive | – |
| Cc1ccc(-c2nn(-c3ccccc3)cc2C(=O)NCCCN2CCCC2=O)cc1 | 21.3 µM (active) | – |
| NC(=O)Cc1nc2scc(-c3ccc(Cl)cc3)c2c(=O)[nH]1 | inactive | – |
| CC(=O)NC(CC(=O)Nc1nc(-c2ccccc2)c(C(C)=O)s1)c1ccccc1 (stereo not given) | inactive | – |
| COC(=O)c1ccc(NC(=O)C(C)N2C(=O)c3ccccc3C2=O)cc1 (stereo not given) | inactive | – |
| NC(=O)CSc1nc2c(oc3ccccc32)c(=O)n1Cc1ccccc1 | inactive | – |
| COCc1c(C(=O)OCC(=O)Nc2ccc(OC(F)F)cc2)oc2ccccc12 | inactive | – |
| CCOc1ccc(NC(=O)CC(Cc2ccc(Cl)cc2)C(=O)O)cc1 (stereo not given) | inactive | – |
| Cc1[nH]n(C)c(=O)c1N=Nc1ccc(S(C)(=O)=O)cc1 | inactive | – |
| COCCNC(=S)c1ccc(OC)cc1 | inactive | – |
| O=C1N(Cc2ccccc2)c2ccc(Cl)cc2C1(O)c1c[nH]c2ccccc12 (stereo not given) | inactive | – |
| CCOc1cc(C(=S)N2CCOCC2)ccc1O | inactive | – |

| SMILES | Potency | activity change, negative = inhibition |
| --- | --- | --- |
| COc1ccc(Oc2coc3cc(OC(=O)c4cncc(Br)c4)ccc3c2=O)cc1 | inactive | – |
| O=C(/C=C/c1ccc(Cl)cc1Cl)c1cccnc1 | 15.1 µM (active) | – |
| CC1CCCCN1S(=O)(=O)c1ccc(S(=O)(=O)N(CC(=O)Nc2ccccc2)Cc2cccs2)cc1 (stereo not given) | inactive | – |
| COc1ccc(C(=O)OCC(=O)NC(=O)CCSc2ccccc2)cc1 | inactive | – |
| O=C1NC(Nc2nc3ccccc3s2)(C(F)(F)F)C(=O)N1C1CCCCC1 (stereo not given) | inactive | – |
| O=C1C(C=NCC2CCCO2)=C(O)c2ccccc21 (stereo not given) | 19 µM (active) | – |
| Cc1ccc(-c2nc3ccccn3c2Nc2c(C)cccc2C)o1 | inactive | – |
| CCN(C(=O)c1sc2cc(OC)ccc2c1Cl)c1ccccc1 | inactive | – |
| CCN(C(=O)Cn1cc(S(=O)(=O)N2CCN(c3ccccc3F)CC2)c2ccccc2c1=O)c1ccc(C)c(C)c1 | inactive | – |
| CNC(=O)n1ccc(C(=O)N2CCCCC2)n1 | – | 2.3% [at 2.3 µM] (inactive) |
| COc1ccc(Nc2nc(-c3ccccc3)cs2)cc1 | 0.601 µM (active) | – |
| O=C(CNC(=O)c1ccccc1)NCC(=O)OCC(=O)c1ccccc1 | inactive | – |
| CCCCSc1nnc(-c2ccc(C)cc2)o1 | 2.69 µM (active) | – |
| Cc1cc(OCc2cc(C(=O)NCc3cc(C(C)C)no3)no2)cc(C)c1Cl | 4.78 µM (active) | – |
| Cc1cc(NC(=O)c2ccco2)c(=O)n(Cc2c(F)cccc2Cl)c1 | inactive | – |
| CC(=O)c1ccc(NC(=O)CSc2c(C(C)C)cnc3c2c(=O)n(C)c(=O)n3C)cc1 | inactive | – |
| CCOc1cc(/C=C2\SC(N3CCCC(C)C3)=NC2=O)ccc1O (stereo not given) | 9.53 µM (active) | – |
| O=C(COc1ncnc2c(Cl)cc(Cl)cc12)N1CCN(S(=O)(=O)c2ccccc2)CC1 | inactive | – |
| O=c1c2ccccc2nc2n1C(CSc1ccc(Cl)cc1)CN2 (stereo not given) | inactive | – |
| O=S(=O)(Nc1cccc(-c2ccc(N3CCOCC3)nn2)c1)c1ccc(Cl)c(Cl)c1 | 5.36 µM (active) | – |
| CCOc1cc(C2c3c(-c4ccc(Br)cc4)n[nH]c3C(=O)N2c2ccc(Cl)cc2)ccc1O (stereo not given) | inactive | – |
